From PubChem BioAssay
Beta apoptosis = inhibitors of cytokine-induced beta cell apoptosis, primary screen, luminescence; protection from apoptosis, % (no concentration beside the values); INS-1E cytokine-induced death, ATP luminescence, 48 h; percent of positive-control rescue, neutral wells zero; 300,000 tested, 0.8% active; AID 435005, 2010;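 active = Every replicate reaches about 75%, or at least half do and their mean reaches it too, limit read from the data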;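 note: higher means more ATP so stronger rescue from cytokine killing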
Gli-Sufu block = Gli-Sufu pathway antagonists, primary screen, luciferase luminescence, Sufu-KO-LIGHT cells, uHTS; AID 588413, 2011; 340,000 tested, 0.74% active; inhibition, % at 5 µM; Sufu-KO-LIGHT fibroblasts, Gli luciferase reporter luminescence;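 active = inhibition above about 55%, limit read from the data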
Mdm2 MdmX PPI = inhibitors of human Mdm2-MdmX association, primary screen, cell-based, luminescence, split luciferase, SaOS-2, uHTS | 330,000 tested, 3% active | inhibition, % at 8 µM | AID 485346, 2010 | SaOS-2 split-luciferase Mdm2/MdmX complementation | Protein Mdm4 (Homo sapiens) + E3 ubiquitin-protein ligase Mdm2 (Homo sapiens), …;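 active = inhibition of at least 50% at 8 µM in the primary screen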
CSC inhib = cancer stem cell viability inhibitors, primary screen, luminescence | AID 2717, 2010 | 300,000 tested, 1.1% active | cancer stem cell-like cells viability | inhibition, % at 7.5 µM; in the data active = inhibition above about 75%; tested in HMLE shEcad cells
697 NFkB inh = inhibitors of PMA/ionomycin-induced NF-kB reporter, 697 cells, primary screen, B-cell NF-kB inhibitor project, cell-based, luminescence, uHTS; 330,000 tested, 0.33% active; 697 B-cell NF-kB luciferase reporter, 16 h; inhibition, % at 4 µM; in the data active = inhibition above about 35%
Jurkat NFkB inh = inhibitors of induced NF-kB luciferase reporter, primary screen, TCR NF-kB activation inhibitor project, cell-based, luminescence, uHTS. 330,000 tested, 0.53% active. AID 435003, 2010. inhibition, % at 4 µM. Jurkat, PMA/ionomycin-induced NF-kB luciferase reporter; in the data active = inhibition above about 50%
Mdm2-MdmX conf = Mdm2-MdmX complex disruptors, retested hits, confirmation, luminescence, single concentration; shares compounds with Mdm2 MdmX PPI; Mdm2-MdmX binding, luminescent assay; inhibition, % at 8 µM; 10,000 tested, 55% active; in the data active = inhibition above about 40%
FLuc counter = full-length luciferase signal inhibition, confirmation, counter-screen for Mdm2/MdmX interaction inhibitor project, cell-based, single concentration, SaOS-2; shares compounds with Mdm2 MdmX PPI; SaOS-2 full-length luciferase counterscreen, luminescence; inhibition, % at 8 µM; 6,200 tested, 77% active; AID 504607, 2011;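 active = mean inhibition at 8 µM reaching about 37%, which flags the compound as non-specific, limit read from the data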;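 note: p53-null SaOS-2 cells with luciferase driven by a doxycycline-inducible promoter; compound on cells about two nights before reading with doxycycline added after day one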
Large screens that a line does not name were inactive (follow-up assays come after a bar, where shown). Most compounds without a hit are left out; they make up all but 4.5% or so of the library.

CCn1c(SCC(=O)N2CC(C)OC(C)C2)nc2c([nH]c3ccccc32)c1=O (stereo not drawn)	none
CC1CCN(CCCNC(=O)c2ccc3c(Cl)c4c(nc3c2)CCCC4)CC1	Mdm2 MdmX PPI 79 | Mdm2-MdmX conf 68 | FLuc counter inactive
O=C(c1ccc(F)cc1Cl)N1CCN(S(=O)(=O)c2cccs2)CC1	none (no result: Beta apoptosis)
O=C(N/N=C/c1ccc(O)cc1)c1cccc(C(F)(F)F)c1	none
CC1(C)CC2CC(C)(CN2C(=O)COC(=O)c2cncc(Br)c2)C1 (stereo not drawn)	none (no result: CSC inhib)
CCCn1c2c(c(=N)c3c1CCC3)CCC2	none
COc1ccc(S(=O)(=O)N2CCC3(CC2)OCCN3S(=O)(=O)c2c(C)cc(C)cc2C)cc1	none (no result: Beta apoptosis)
O=C(Nc1nnc(C2CC2)o1)c1ccc(S(=O)(=O)N2CCCc3ccccc32)cc1	Mdm2 MdmX PPI 50 | Mdm2-MdmX conf 44 | FLuc counter 71
COc1ccccc1-c1sc2ccccc2c1-c1ccc(OCCN2CCOCC2)cc1	none (no result: Beta apoptosis, CSC inhib, Jurkat NFkB inh)
CCCN1CCc2c(sc(NC(=O)c3ccc(S(=O)(=O)N(C)c4ccccc4)cc3)c2C(N)=O)C1	none
COc1ccc(-c2sc3ccc(N4CCOCC4)cc3c2C#CC2(O)CCCCC2)cc1	Mdm2 MdmX PPI 76, CSC inhib 106 | Mdm2-MdmX conf inactive
Nc1nc2ccccc2n1CCOc1ccc(Br)cc1	none
CC(=O)c1c(C)[nH]c(C(=O)Nc2nc(-c3ccc(Cl)cc3)cs2)c1C	none
CCC(=O)NC(c1cc(Cl)c2ccccc2c1O)C(C)C (stereo not drawn)	none
CN(C)N=Nc1ccc(-c2cn(Cc3ccccc3)cn2)cc1	none
COc1ccc(C(=O)Nc2nc(-c3cccs3)c(NC(C)=O)s2)cc1	none
CCCC(=O)NC(c1cccs1)c1cc(Cl)c2cccnc2c1O (stereo not drawn)	Beta apoptosis 93, Mdm2 MdmX PPI 82 | Mdm2-MdmX conf 69 | FLuc counter inactive
CCCCCCC(=O)N1C/C=C\C(c2ccc(OC)cc2)N(Cc2ccc(F)cc2)C(=O)[C@H]1Cc1ccccc1 (stereo partly drawn)	Beta apoptosis 100, Mdm2 MdmX PPI 72 | Mdm2-MdmX conf inactive | FLuc counter 62
COc1ccc2nc(SCC(=O)N3CC(=O)Nc4ccccc43)c(C#N)cc2c1	Mdm2 MdmX PPI 65 | Mdm2-MdmX conf 68 | FLuc counter 46
C/C=C/COC(=O)C1=C(C)NC(=O)NC1c1ccc2c(c1)OCO2 (stereo not drawn)	none
CCNc1nc(SCC(=O)Nc2ccc(Cl)c(Cl)c2)nc(N2CCOCC2)n1	none
Cc1[nH]c(=O)c(C(=O)/C=C/c2ccccc2F)c2c1CCCC2	Mdm2 MdmX PPI 80 | Mdm2-MdmX conf 99 | FLuc counter 53
COc1ccc(-c2sc3cc4c(cc3c2C#CC2(N)CCCCC2)OCO4)cc1	Mdm2 MdmX PPI 79, CSC inhib 130 | Mdm2-MdmX conf inactive
CCOC(=O)/C=c1\s/c(=C\c2ccc(-c3ccccc3)cc2)c(=O)n1CC(=O)NCc1ccc2c(c1)OCO2	Mdm2 MdmX PPI 84 | Mdm2-MdmX conf inactive
CC(/C=N/Nc1nc(C)cc(=O)[nH]1)=C\c1ccccc1	none
COc1ccc(NC(=O)CN(C)C(=O)CCc2ccccc2)cc1	none
CC[C@]12c3[nH]c4ccccc4c3CCN1C(=O)C(CC(=O)NCCCN(C)C)C[C@@H]2C(=O)N1CCN(C(=O)c2ccco2)CC1 (stereo partly drawn)	none
CCN1CCN(CCNC(=O)c2ccc(/C=C3/Sc4ccccc4N(Cc4cccc(Cl)c4)C3=O)cc2)CC1	Mdm2 MdmX PPI 96, CSC inhib inconclusive | Mdm2-MdmX conf 81 | FLuc counter 58
Cc1cccc(N2CCN(C(=O)c3cc(S(=O)(=O)N4CCOCC4)cn3C)CC2)c1C	none
O=C(Nc1ccc(Oc2c(F)c(F)c(F)c(F)c2F)cc1)OC1CCN2Cc3ccccc3N=C12 (stereo not drawn)	Mdm2 MdmX PPI 68, CSC inhib 104 | Mdm2-MdmX conf inactive
Cc1cc(C)c2nc(SCC(=O)N3CC(=O)Nc4ccccc43)c(C#N)cc2c1	Mdm2 MdmX PPI 69 | Mdm2-MdmX conf 71 | FLuc counter 112
Clc1ccc(-n2nnnc2-c2cnc3ccc(Cl)cc3c2-c2ccccc2)cc1	Mdm2 MdmX PPI 61.4 | Mdm2-MdmX conf inactive
COc1ccc2oc(C(=O)OC(C)C(=O)N3C(C)CCCC3C)c(C)c2c1 (stereo not drawn)	none
COc1ccc(C(=O)N/C(N)=N/c2nc3ccccc3o2)cc1	none
COc1cccc(C(=O)Oc2c(CN3CCOCC3)cc(Cl)c3cccnc23)c1	Beta apoptosis 90, Mdm2 MdmX PPI 54 | Mdm2-MdmX conf 56 | FLuc counter 49
Cc1c(C(=O)Nc2ccc(Cl)cc2)c2ccccn2c1C(=O)c1ccccc1	Mdm2 MdmX PPI 59 (no result: CSC inhib) | Mdm2-MdmX conf inactive
CC(C)=CCc1c2c(c(O)c3c(=O)c4c(oc13)-c1cc(O)c(O)cc1OC4C=C(C)C)C=CC(C)(C)O2 (stereo not drawn)	Mdm2 MdmX PPI 83 | Mdm2-MdmX conf 42 | FLuc counter inactive
COc1ccc(NC(=O)C2C3C=CC4(O3)C2C(=O)N(CCN2CCCCC2C)C4C(=O)NC2CCCCC2)cc1 (stereo not drawn)	none
Cc1ccc(S(=O)(=O)Nc2ccc3c(c2)CC(=O)N([C@H](C)CO)C[C@@H](C)[C@H](CN(C)Cc2ccc(-c4ccccc4)cc2)O3)cc1	Mdm2 MdmX PPI 82, CSC inhib 109 | Mdm2-MdmX conf inactive | FLuc counter 63
C=C(C)Cn1c(SCC(=O)N/N=C/c2c(O)ccc3ccccc23)nc2ccccc2c1=O	Mdm2 MdmX PPI 83, CSC inhib 103 | Mdm2-MdmX conf 56 | FLuc counter inactive
CC(C)=CCc1c(-c2ccc(O)cc2O)oc2c3c(cc(O)c2c1=O)OC(C)(C)C=C3	none
CCC1CSC(Nc2ccc(C(=O)/C=C/c3ccc(Oc4ccccc4)cc3)cc2)=N1 (stereo not drawn)	Mdm2 MdmX PPI 55 | Mdm2-MdmX conf inactive
C[C@H]1CN([C@@H](C)CO)C(=O)Cc2cc(NC(=O)CCC(F)(F)F)ccc2O[C@H]1CN(C)Cc1ccc(C(F)(F)F)cc1	none
CCCc1cc(=O)[nH]c(Nc2ccc(N3CCCCC3)cc2)n1	none
COc1ccccc1NC(=O)c1c(N=Cc2c(O)ccc3ccccc23)cnn1C	Mdm2 MdmX PPI 52, CSC inhib inconclusive | Mdm2-MdmX conf inactive
CC1CN(C(=O)COc2coc(CN3CCc4ccccc4C3)cc2=O)CC(C)O1 (stereo not drawn)	none (no result: Beta apoptosis)
COc1ccc(NC(=O)CN(c2c(C)cccc2C)S(C)(=O)=O)cc1	none (no result: Beta apoptosis)
